# From PubChem BioAssay
# Records with an inconclusive call do not appear. Activity calls are given as the source filed them. Unless noted, the limit is not given here; nearly all actives have AC50 up to about 26 µM.
# Legend:
# [1] = growth inhibition of DIPG glioma cells, dose response, cell-based, SU-DIPG-XIII, MIPE5.0, CellTiter-Glo, qHTS (AID 1347064; cut-off not given, nearly all actives have AC50 up to about 23 µM;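 as to AC50: cells exposed to compound for 48 hours before the viability read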); settings: SU-DIPG-XIII viability, CellTiter-Glo ATP luminescence
# [2] = viability loss in pontine glioma line – cell-based, SU-DIPG-XXV, MIPE5.0, CellTiter-Glo, qHTS, dose response (AID 1347065); settings: CellTiter-Glo ATP luminescence;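 also: cells exposed to compound for 48 hours before ATP readout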
# [3] = JHH-DIPG-1 glioma cell viability, MIPE5.0 library, CellTiter-Glo luminescence, qHTS (AID 1347067); settings: JHH-DIPG-1 glioma viability, CellTiter-Glo ATP luminescence;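 also: cells exposed to compound for 48 hours before readout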
# [4] = SU-DIPG-XXV glioma cell viability, MIPE5.0 library, qHTS (AID 1347068; cut-off not given, nearly all actives have IC50 up to about 30 µM;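 as to IC50: cells exposed to compound for 48 hours before viability readout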)
# [5] = molecular target: Mitogen-activated protein kinase 7 (Homo sapiens) (UniProt Q13164); assay: ERK5 transactivation activators in reporter cells, primary screen, cell-based, HTS (AID 1508626;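 active = luciferase signal above three times the same-plate solvent-only control wells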;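 also: luciferase driven by Gal4-ERK5 fusion binding five Gal4 sites before minimal TATA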); settings: HeLa Gal4-ERK5 transactivation, 18 h, at 5 µM, stronger effect = higher value
# [6] = growth inhibition of DIPG glioma cells, dose response, cell-based, JHH-DIPG-1, MIPE4.0, CellTiter-Glo, qHTS (AID 1347062; cut-off not given, nearly all actives have AC50 up to about 27 µM;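 as to AC50: cells exposed to compound for two days before readout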); settings: JHH-DIPG-1 viability, CellTiter-Glo ATP luminescence
# [7] = viability rescue of complex I mutant cybrids, primary screen, cell-based, galactose medium, ATP luminescence (AID 1645843;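 active = z-score of at least 1.8 in each of two replicates, scored against plate mean and spread of sample wells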;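 also: positive z means more ATP and so rescue of galactose-driven cybrid death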); settings: complex I mutant cybrid cells, 72 h, stronger effect = higher value
# [8] = growth inhibition of DIPG glioma cells, dose response, cell-based, SU-DIPG-IV, MIPE4.0, CellTiter-Glo, qHTS (AID 1347063; cut-off not given, nearly all actives have AC50 up to about 30 µM;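 also: compound exposure lasted 48 hours before the viability readout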); settings: SU-DIPG-IV viability, CellTiter-Glo ATP luminescence
# [9] = SU-DIPG-VI glioma cell viability, MIPE4.0 library, CellTiter-Glo luminescence, qHTS (AID 1347066; cut-off not given, nearly all actives have AC50 up to about 30 µM;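 also: cells exposed to compound for 48 hours before readout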); settings: CellTiter-Glo ATP luminescence
# [10] = LFS_MB_1R medulloblastoma cell growth inhibition, synergistic combos for chromothripsis tumors, cisplatin or BGB combos (AID 1671452; in the data active = inhibition above about 80%;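 also: cells exposed for 96 hours before readout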); settings: LFS_MB_1R medulloblastoma cells, stronger effect = higher value
# [11] = CRL2098 osteosarcoma cell growth inhibition, synergistic combos for chromothripsis tumors, BGB or cisplatin IC20 combos (AID 1671454; in the data active = inhibition above about 80%;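 also: cells exposed for 96 h before readout; 0% = vehicle DMSO and 100% = killing by high DMSO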); settings: CRL2098 osteosarcoma cells, drug combinations, stronger effect = higher value
# [12] = HD-MB03 medulloblastoma cell growth inhibition, synergistic combos for chromothripsis tumors, BGB or cisplatin IC20 combos (AID 1671455; in the data active = inhibition above about 83%;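 also: 0% = vehicle DMSO and 100% = high DMSO as cytotoxic control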); settings: HD-MB03 medulloblastoma cells, stronger effect = higher value
# [13] = UWB1.289 ovarian carcinoma cell growth inhibition, synergistic combos for chromothripsis tumors, BGB or cisplatin combos (AID 1671456; in the data active = inhibition above about 80%;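 also: cells exposed to compound for four days; 0% = vehicle DMSO and 100% = killing by high DMSO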); settings: UWB1.289 ovarian carcinoma cells, stronger effect = higher value
# [14] = LFS_MB_2R medulloblastoma cell growth inhibition, synergistic combos for chromothripsis tumors, cisplatin combos (AID 1671457; in the data active = inhibition above about 80%;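 also: cells exposed to compound for four days before readout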); settings: LFS_MB_2R medulloblastoma cells, stronger effect = higher value
# [15] = UWB1.289_BRCA1 ovarian cancer growth, cell-based, BGB or cisplatin combinations (AID 1671459; in the data active = inhibition above about 80%); settings: UWB1.289 BRCA1 ovarian carcinoma, drug combinations, stronger effect = higher value
# [16] = human astrocyte viability loss, single and combined drugs, cytotoxicity control for chromothriptic childhood tumor combination screen, cell-based, BGB or cisplatin IC20 combos (AID 1671460; in the data active = inhibition above about 80%;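 also: cells exposed to compounds for 96 hours before viability readout; 0% = vehicle and 100% = killing control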); settings: Human astrocytes, drug combinations, stronger effect = higher value
# [17] = growth inhibition of BT084 medulloblastoma cells, cell-based, ICGC_MB145, cisplatin and BGB IC40 combos (AID 1671461; in the data active = inhibition above about 80%;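 also: cells exposed to drugs for 96 hours; 0% = vehicle DMSO and 100% = high DMSO full killing control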); settings: drug combinations, stronger effect = higher value
# [18] = growth inhibition of RCMB18 medulloblastoma cells, cell-based, cisplatin and BGB IC40 combos (AID 1671462; in the data active = inhibition above about 80%;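 also: cells exposed to compound for four days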); settings: stronger effect = higher value
# [19] = growth inhibition of CRL1545 osteosarcoma cells, cell-based, cisplatin and BGB IC20 combos (AID 1671464; in the data active = inhibition above about 80%;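 also: cells exposed to compound for 96 hours before readout; 0% = vehicle DMSO and 100% = high DMSO killing control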); settings: stronger effect = higher value
# [20] = modifiers of HSF1 nuclear foci, imaging, Selleck Cancer Library (AID 1347162; in the data active = plate-normalised HSF1 focus index below about 0.46); settings: human cells, at 10 µM; SSMD: measured here: HSF1 foci SSMD mean; cell count: measured here: cell number; plate-normalised HSF1 focus index: stronger effect = lower value
# [21] = measured here: combination with cisplatin, at 0.5 µM
# [22] = measured here: combination with cisplatin, at 5 µM
# Mitogen-activated protein kinase 7 (Homo sapiens), sequence (Q13164 whole entry, looked up, the tested form may be a part): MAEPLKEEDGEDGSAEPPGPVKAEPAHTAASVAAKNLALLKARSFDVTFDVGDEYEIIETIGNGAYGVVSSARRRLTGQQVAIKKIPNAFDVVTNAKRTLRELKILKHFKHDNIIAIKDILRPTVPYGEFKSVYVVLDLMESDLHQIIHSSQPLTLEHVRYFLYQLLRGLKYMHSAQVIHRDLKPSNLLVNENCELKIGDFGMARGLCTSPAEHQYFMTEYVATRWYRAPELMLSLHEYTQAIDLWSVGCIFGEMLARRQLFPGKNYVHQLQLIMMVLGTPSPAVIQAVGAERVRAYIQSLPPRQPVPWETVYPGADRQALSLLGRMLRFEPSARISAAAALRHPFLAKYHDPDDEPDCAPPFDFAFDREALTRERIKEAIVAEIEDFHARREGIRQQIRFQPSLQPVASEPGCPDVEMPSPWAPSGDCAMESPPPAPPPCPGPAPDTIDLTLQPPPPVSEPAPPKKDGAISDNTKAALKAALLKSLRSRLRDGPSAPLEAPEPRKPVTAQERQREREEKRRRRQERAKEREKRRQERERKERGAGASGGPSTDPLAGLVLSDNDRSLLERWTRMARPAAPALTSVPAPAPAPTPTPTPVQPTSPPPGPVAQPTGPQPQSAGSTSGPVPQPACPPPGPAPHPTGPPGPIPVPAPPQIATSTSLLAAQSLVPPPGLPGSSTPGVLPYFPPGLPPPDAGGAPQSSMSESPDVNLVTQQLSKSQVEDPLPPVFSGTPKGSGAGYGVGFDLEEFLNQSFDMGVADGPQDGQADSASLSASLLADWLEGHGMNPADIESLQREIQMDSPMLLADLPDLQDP
compound,measurement,setting,value
CN(N=O)C(=O)N[C@@H]1[C@@H](O)[C@H](O)[C@@H](CO)O[C@@H]1O,outcome,[1],inactive
same,outcome,[2],inactive
same,outcome,[3],inactive
same,outcome,[4],inactive
same,luciferase signal,[5],120 AU (inactive)
Clc1ccc(C(Cn2ccnc2)OCc2ccsc2Cl)c(Cl)c1 (stereo unspecified),outcome,[6],inactive
same,luciferase signal,[5],72 AU (inactive)
same,z-score,[7],-1.6 (inactive)
N=C(N=C(N)N)N1CCOCC1,outcome,[8],inactive
same,outcome,[9],inactive
same,z-score,[7],0.495 (inactive)
same,inhibition,[10]; at 0.5 µM,-2.71% (inactive)
same,inhibition,"[10]; measured here: combination with BGB IC40, at 0.05 µM",2.02%
same,inhibition,[10]; [21],8.46%
same,inhibition,[10]; [22],-12.4%
same,inhibition,[11]; at 0.5 µM,-24.9% (inactive)
same,inhibition,"[11]; measured here: combination with BGB at IC20, at 0.5 µM",-15.5%
same,inhibition,"[11]; measured here: combination with cisplatin at IC20, at 0.5 µM",-34.6%
same,inhibition,[12]; at 0.5 µM,-2.36% (inactive)
same,inhibition,"[12]; measured here: combo with BGB at IC20, at 0.5 µM",3.57%
same,inhibition,"[12]; measured here: combo with cisplatin at IC20, at 0.5 µM",-15.2%
same,inhibition,[13]; at 0.5 µM,6.16% (inactive)
same,inhibition,"[13]; measured here: inhibition with BGB combination, at 0.05 µM",-1.97%
same,inhibition,"[13]; measured here: inhibition with cisplatin combination, at 0.05 µM",3.05%
same,inhibition,[14]; at 0.5 µM,6.81% (inactive)
same,inhibition,[14]; [21],8.19%
same,inhibition,[14]; [22],-31.5%
same,inhibition,"[15]; BGB combination, concentration series, at 5 µM",1.52%
same,inhibition,[15]; at 0.5 µM,3.22% (inactive)
same,inhibition,"[15]; cisplatin combination, concentration series, at 5 µM",4.22%
same,inhibition,[16]; at 0.5 µM,2.04% (inactive)
same,inhibition,"[16]; measured here: combo with BGB IC20, at 0.5 µM",7.42%
same,inhibition,"[16]; measured here: combo with cisplatin IC20, at 0.5 µM",-4.5%
same,inhibition,[17]; at 0.5 µM,3.57% (inactive)
same,inhibition,"[17]; cisplatin combination, at 0.5 µM",-9.16%
same,inhibition,"[17]; cisplatin combination, at 5 µM",7.43%
same,inhibition,"[17]; measured here: BGB IC40 combination 0.05 uM, at 0.05 µM",0.739%
same,inhibition,"[17]; single agent, at 5 µM",-12.3%
same,inhibition,[18]; at 0.5 µM,5.29% (inactive)
same,inhibition,"[18]; cisplatin combo, at 5 µM",-26%
same,inhibition,"[18]; measured here: BGB IC40 combination, at 0.05 µM",-14.8%
same,inhibition,[18]; [21],25.2%
same,inhibition,"[18]; single agent, at 5 µM",-13.7%
same,inhibition,[19]; at 0.5 µM,2.6% (inactive)
same,inhibition,"[19]; measured here: with BGB IC20 combination, at 0.5 µM",-18.7%
same,inhibition,"[19]; measured here: with cisplatin IC20 combination, at 0.5 µM",11.3%
same,inhibition,"[19]; single agent, at 0.05 µM",0.225%
same,inhibition,"[19]; single agent, at 5 µM",8.11%
Nc1cc(C(Cl)=C(Cl)Cl)c(S(N)(=O)=O)cc1S(N)(=O)=O,outcome,[6],inactive
same,outcome,[8],inactive
same,outcome,[1],inactive
same,outcome,[2],inactive
same,outcome,[9],inactive
same,outcome,[3],inactive
same,outcome,[4],inactive
CC(S)C(=O)NCC(=O)O (stereo unspecified),outcome,[6],inactive
same,outcome,[9],inactive
same,outcome,[4],inactive
CNCCCC1c2ccccc2C=Cc2ccccc21,luciferase signal,[5],40 AU (inactive)
same,z-score,[7],-1.15 (inactive)
CC(C)(Oc1ccc(C2CC2(Cl)Cl)cc1)C(=O)O (stereo unspecified),outcome,[6],inactive
same,outcome,[1],inactive
same,outcome,[2],inactive
same,outcome,[9],inactive
same,outcome,[3],inactive
same,outcome,[4],inactive
same,z-score,[7],0.695 (inactive)
Clc1ccc(Cn2c(CN3CCCC3)nc3ccccc32)cc1,outcome,[3],inactive
same,outcome,[4],inactive
same,luciferase signal,[5],56 AU (inactive)
same,z-score,[7],-1.35 (inactive)
CC(=O)Oc1cc(C(C)C)c(OCCN(C)C)cc1C,z-score,[7],0.335 (inactive)
CN(C)CCN(Cc1ccc(Cl)cc1)c1ccccn1,outcome,[6],inactive
same,outcome,[9],inactive
COc1cccc2c1C(=O)c1c(O)c3c(c(O)c1C2=O)C[C@@](O)(C(C)=O)C[C@@H]3O[C@H]1C[C@H](N)[C@H](O)[C@H](C)O1,AC50,[6],33.2 nM (active)
same,AC50,[8],46.9 nM (active)
same,AC50,[1],742 nM (active)
same,AC50,[2],742 nM (active)
same,AC50,[3],742 nM (active)
same,IC50,[4],3320 nM (active)
same,SSMD,[20],-15.6
same,cell count,[20],7130
same,plate-normalised HSF1 focus index,[20],0.198 (active)
same,luciferase signal,[5],300 AU (active)
same,z-score,[7],-2.16 (inactive)
CC(C)Cn1cnc2c(N)nc3ccccc3c21,AC50,[6],18700 nM (active)
same,AC50,[8],20900 nM (active)
same,outcome,[1],inactive
same,outcome,[9],inactive
same,outcome,[3],inactive
same,outcome,[4],inactive
same,z-score,[7],0.245 (inactive)
C[C@H]1[C@H](NC(=O)/C(=N/OC(C)(C)C(=O)O)c2csc(N)n2)C(=O)N1S(=O)(=O)O (stereo in doubt),outcome,[6],inactive
same,outcome,[8],inactive
same,outcome,[9],inactive
Cn1c(=O)c2c(ncn2CC2OCCO2)n(C)c1=O,outcome,[1],inactive
same,outcome,[2],inactive
same,outcome,[3],inactive
same,outcome,[4],inactive
same,z-score,[7],0.585 (inactive)
Cc1cc(=O)oc2cc(O)ccc12,outcome,[6],inactive
same,outcome,[8],inactive
same,outcome,[2],inactive
same,outcome,[9],inactive
same,outcome,[3],inactive
CCN(CC)C(=O)c1ccc(O)c(OC)c1,luciferase signal,[5],52 AU (inactive)
same,z-score,[7],0.21 (inactive)
COc1ccc2[nH]c(S(=O)Cc3ncc(C)c(OC)c3C)nc2n1 (stereo unspecified),outcome,[4],inactive
same,z-score,[7],0.825 (inactive)
Cc1nc(Nc2ncc(C(=O)Nc3c(C)cccc3Cl)s2)cc(N2CCN(CCO)CC2)n1,AC50,[6],16600 nM (active)
same,AC50,[8],16600 nM (active)
same,AC50,[1],14800 nM (active)
same,AC50,[2],14800 nM (active)
same,outcome,[9],inactive
same,AC50,[3],7420 nM (active)
same,SSMD,[20],-0.87
same,cell count,[20],6550
same,plate-normalised HSF1 focus index,[20],0.957 (inactive)
COc1cc2c(c(OC)c1OC)-c1ccc(OC)c(=O)cc1[C@@H](NC(C)=O)CC2,AC50,[6],105 nM (active)
same,outcome,[8],inactive
same,AC50,[1],52.5 nM (active)
same,AC50,[2],41.7 nM (active)
same,AC50,[3],29.5 nM (active)
same,IC50,[4],46.8 nM (active)
same,luciferase signal,[5],88 AU (inactive)
same,z-score,[7],-0.69 (inactive)
